This is a sample that favours compounds with a hit; in the whole collection about 7.6% have one here.
SW480 rereplic – inducers of DNA re-replication in SW480 colon cancer cells; SW480 DNA re-replication, Hoechst DNA content imaging, 48 h; Potency, µM (doses to about 46.1 µM), inactives show at the highest dose re-replication activation, hits mostly activators; actives 1.8% (n = 340,000); note: potency is the fitted concentration of half-maximal effect; % of control where 0% means no effect; nearly all actives have a fitted effect of over 55% in size
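Hoechst fluorescence of nuclei (405 nm excitation, 500-530 nm emission) measured by plate-scanning imager after 48 hr compound exposure at 37 C; re-replication scored as increased number of nuclei with elevated intensity.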
MCF10A rereplic – inducers of DNA re-replication in MCF 10A breast cells; MCF 10A DNA re-replication, Hoechst nuclear intensity, 48 h; Potency, µM (titrated, usually from 46.1 µM), inactives show top-dose activity, positive = re-replication, hits mostly activators; actives 2.9% (n = 350,000); AID 624296; note: potency is the fitted concentration of half-maximal effect; % of control where 0% means no effect; nearly all actives have a fitted effect of over 50% in size
KB-V1 cytotox – kills drug-selected multidrug resistant KB-V1 cells. KB-V1 MDR cells viability, CellTiter-Glo, 72 h. Potency, µM (highest dose often 46.1 µM), usual class: cytotoxic. actives 3.4% (n = 400,000); note: potency is the fitted concentration of half-maximal effect; % is set by controls: 0 for no effect and ±100 for the full control effect; nearly all actives have a fitted effect of over 60% in size
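Luminescent ATP read-out (CellTiter-Glo, 10 min) measures survival of drug-selected KB-V1 MDR cells after 72 h, 37 degrees C compound exposure. Medium: phenol-red-free DMEM, 10% FBS. Values from fitted concentration-response curves.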
KCNH2 WT inh – blocks the wildtype human KCNH2 potassium channel. actives 0.37% (n = 340,000). AID 720551. U2OS, BacMam KCNH2, thallium flux FluxOr; stronger effect = lower value. activity change, % at 1.84 µM. Q12809;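 active = maximum activity change below -70%; inconclusive = maximum activity change between -70% and -50%; inactive = maximum activity change above -50%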; note: % is set by controls: 0 for no effect and ±100 for the full control effect
Target sequence (Q12809 whole entry, looked up): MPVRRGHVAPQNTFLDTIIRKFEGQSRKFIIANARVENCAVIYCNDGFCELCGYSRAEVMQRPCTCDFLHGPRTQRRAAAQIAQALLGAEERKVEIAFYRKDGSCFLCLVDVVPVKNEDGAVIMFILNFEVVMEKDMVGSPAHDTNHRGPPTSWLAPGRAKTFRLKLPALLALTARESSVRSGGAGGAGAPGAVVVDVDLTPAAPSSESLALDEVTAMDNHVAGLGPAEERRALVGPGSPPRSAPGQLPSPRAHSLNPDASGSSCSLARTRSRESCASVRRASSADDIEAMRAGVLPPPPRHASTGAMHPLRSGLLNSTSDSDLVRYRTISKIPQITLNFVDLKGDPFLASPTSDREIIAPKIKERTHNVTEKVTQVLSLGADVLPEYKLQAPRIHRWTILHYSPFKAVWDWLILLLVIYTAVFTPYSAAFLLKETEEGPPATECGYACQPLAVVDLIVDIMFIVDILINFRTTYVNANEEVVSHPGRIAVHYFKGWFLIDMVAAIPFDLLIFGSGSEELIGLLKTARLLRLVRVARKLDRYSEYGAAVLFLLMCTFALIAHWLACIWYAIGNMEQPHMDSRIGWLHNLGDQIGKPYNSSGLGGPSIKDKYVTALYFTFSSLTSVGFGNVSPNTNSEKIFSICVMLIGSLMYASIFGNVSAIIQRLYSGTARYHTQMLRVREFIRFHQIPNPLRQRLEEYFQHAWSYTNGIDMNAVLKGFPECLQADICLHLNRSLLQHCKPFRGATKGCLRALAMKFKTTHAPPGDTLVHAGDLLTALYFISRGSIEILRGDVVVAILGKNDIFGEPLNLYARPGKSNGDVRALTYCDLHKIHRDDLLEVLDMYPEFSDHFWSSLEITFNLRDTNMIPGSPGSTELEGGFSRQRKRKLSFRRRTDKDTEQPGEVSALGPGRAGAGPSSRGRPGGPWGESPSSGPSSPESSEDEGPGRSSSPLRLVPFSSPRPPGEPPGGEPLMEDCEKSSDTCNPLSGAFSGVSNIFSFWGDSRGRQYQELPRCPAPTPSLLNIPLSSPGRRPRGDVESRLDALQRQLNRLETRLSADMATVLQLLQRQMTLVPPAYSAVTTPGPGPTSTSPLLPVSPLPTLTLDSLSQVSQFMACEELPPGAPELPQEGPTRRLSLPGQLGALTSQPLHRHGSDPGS
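U2OS cells transduced with wild-type KCNH2 virus are loaded with FluxOr dye for 45 min, and thallium flux is measured in kinetic reads before and after stimulation buffer. Rate constants are normalized to DMSO controls.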
KCNH2 3.1 block – KCNH2 3.1 (human) potassium channel inhibition. actives 0.95% (n = 340,000). U2OS KCNH2 3.1, thallium flux FluxOr; stronger effect = lower value. activity change, % (tested at about 1.8 µM);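 active = maximum activity change below -70%; inconclusive = maximum activity change from -70% to -50%; inactive = maximum activity change above -50%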;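 note: thallium influx rate constant from kinetic fluorescence after stimulation buffer; % is set by controls: 0 for no effect and ±100 for the full control effect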
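U2OS cells transduced with KCNH2 3.1 mutant virus (1.77 x 10^8 /mL, 4 h), plated overnight at 37 C, loaded 45 min with FluxOr dye plus Red40 quencher. Thallium flux rate constant from kinetic reads after stimulation buffer, normalised to controls.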
KB-3-1 tox – KB-3-1 parental cell cytotoxicity | KB-3-1 viability, CellTiter-Glo ATP luminescence, 72 h | Potency, µM (doses to about 46.1 µM), most hits filed as cytotoxic | actives 1.4% (n = 400,000) | AID 1347075; note: potency is the fitted concentration of half-maximal effect; % is set by controls: 0 for no effect and ±100 for the full control effect; nearly all actives have a fitted effect of over 60% in size
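Parental KB-3-1 viability, qHTS format: 72 h compound exposure, 37 °C; CellTiter-Glo; media-only wells and DMSO plates as controls; concentration-effect fits on corrected data.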
An asterisk follows results filed as active; [ ] = dose if it differs, or a comment. Unless noted, calls come from the whole dose curve; as a rule, active = well fitted curve in the direction sought with a large enough effect; inconclusive = small, poorly fitted or top-dose-only effect, or another doubt; inactive = no such curve, though single readings can be large; an effect the other way counts as inactive or inconclusive.

COc1cccc(C2=Nn3c(nnc3-c3ccccc3O)SC2)c1 was read as SW480 rereplic 7%, MCF10A rereplic 16%, KB-V1 cytotox inactive, KCNH2 WT inh -12, KCNH2 3.1 block 0 and KB-3-1 tox inactive.
Screening CC(=O)OC[C@H]1O[C@@](COC(C)=O)(O[C@H]2O[C@H](COC(C)=O)[C@@H](OC(C)=O)[C@H](OC(C)=O)[C@H]2OC(C)=O)[C@@H](OC(C)=O)[C@@H]1OC(C)=O returned SW480 rereplic -5% and MCF10A rereplic -5%.
CN(c1cccc(NC(=O)c2ccccc2N(Cc2ccccc2)S(C)(=O)=O)c1)S(C)(=O)=O was read as SW480 rereplic 1%, MCF10A rereplic -4%, KB-V1 cytotox inactive, KCNH2 WT inh -9, KCNH2 3.1 block -8 and KB-3-1 tox inactive.
For CN(C(=O)Cn1nc(Cl)ccc1=O)C1CCCN(Cc2ccccc2F)C1 (stereo unspecified) the results were SW480 rereplic -7%, MCF10A rereplic 0%, KB-V1 cytotox inactive, KCNH2 WT inh -2, KCNH2 3.1 block 1 and KB-3-1 tox inactive.
`O=C1C=C(O)CC(c2ccc(Cl)c(Cl)c2)C1` (stereo unspecified) gave SW480 rereplic -1%[9.22 µM], MCF10A rereplic 5µM*, KB-V1 cytotox inactive, KCNH2 WT inh -2, KCNH2 3.1 block 1 and KB-3-1 tox inactive.
`CCc1nnc(NC(=O)CSc2nnc(C)c(=O)n2N)s1` gave SW480 rereplic -5%, MCF10A rereplic -1%, KB-V1 cytotox inconclusive, KCNH2 WT inh -10, KCNH2 3.1 block 14 and KB-3-1 tox inactive.
`COCCNC(=O)c1ccc(Cl)c(S(=O)(=O)Nc2cccc(C)c2C)c1` gave SW480 rereplic -2%, MCF10A rereplic 1%, KB-V1 cytotox inactive, KCNH2 WT inh -2, KCNH2 3.1 block 2 and KB-3-1 tox inactive.
Screening CCCCN(Cc1ccco1)S(=O)(=O)c1csc(C(N)=O)c1 returned SW480 rereplic -7%, MCF10A rereplic 4%, KB-V1 cytotox inactive, KCNH2 WT inh -159*, KCNH2 3.1 block -182* and KB-3-1 tox inactive.
Screening CCCSc1ccc2nc(-c3ccccc3)cn2c1 returned MCF10A rereplic inconclusive, KB-V1 cytotox 21µM*, KCNH2 WT inh 4, KCNH2 3.1 block -8 and KB-3-1 tox 18µM*.
Screening C/C=N\NC(=O)CNC(=O)CNC(=O)c1ccccc1 returned SW480 rereplic 15%, MCF10A rereplic inconclusive, KB-V1 cytotox inactive, KCNH2 WT inh -4, KCNH2 3.1 block 26 and KB-3-1 tox inactive.
CC1CCCC(C)N1C(=O)c1cc2ncc(CCCl)cn2n1 (stereo unspecified) was read as SW480 rereplic -9%, MCF10A rereplic -5%, KB-V1 cytotox 21µM*, KCNH2 WT inh -11, KCNH2 3.1 block -3 and KB-3-1 tox inactive.
Screening CC(=O)Nc1cccc(NC(=O)CSc2ccc(-c3ccccn3)nn2)c1 returned SW480 rereplic inconclusive, MCF10A rereplic inconclusive, KB-V1 cytotox inconclusive, KCNH2 WT inh 5, KCNH2 3.1 block -8 and KB-3-1 tox inactive.
Screening CC[n+]1ccc(C[n+]2ccccc2)c2ccccc21 returned SW480 rereplic -3%, MCF10A rereplic 1%, KB-V1 cytotox inactive, KCNH2 WT inh 16, KCNH2 3.1 block 1 and KB-3-1 tox inactive.
CN(C)S(=O)(=O)c1ccc(Cl)c(NC(=O)CN2CCN(Cc3ccc4c(c3)OCO4)CC2)c1 was read as SW480 rereplic 4%, MCF10A rereplic inconclusive, KB-V1 cytotox 15µM*, KCNH2 WT inh 10, KCNH2 3.1 block 4 and KB-3-1 tox inconclusive.
`Cc1cccc(OC(C)C(=O)N(Cc2cccs2)C2CCS(=O)(=O)C2)c1C` (stereo unspecified) gave SW480 rereplic 5%, MCF10A rereplic 4%, KB-V1 cytotox 5.8µM*, KCNH2 WT inh 6, KCNH2 3.1 block 5 and KB-3-1 tox inactive.
O=C(/C=C/c1ccccc1)N1CCC(c2ccccc2)C1 (stereo unspecified) was read as SW480 rereplic -32%, MCF10A rereplic -8%, KB-V1 cytotox 21µM*, KCNH2 WT inh -4, KCNH2 3.1 block -32 and KB-3-1 tox inactive.
For CC(=O)Nc1ccc(-c2ccnc3c2CC(C(=O)Nc2ccccc2)O3)cc1 (stereo unspecified) the results were KB-V1 cytotox inconclusive and KB-3-1 tox 21µM*.
Cc1ccccc1-n1ccnc1SCC(=O)NCc1ccco1 was read as SW480 rereplic -1%, MCF10A rereplic 0%, KB-V1 cytotox inactive, KCNH2 WT inh 4, KCNH2 3.1 block 2 and KB-3-1 tox inactive.
CC(OC(=O)c1cc(-c2cccnc2)nc2ccccc12)C(=O)Nc1ccc2ccccc2c1 (stereo unspecified) was read as SW480 rereplic 2%, MCF10A rereplic 16µM*, KB-V1 cytotox inactive, KCNH2 WT inh -10, KCNH2 3.1 block 4 and KB-3-1 tox inactive.
`CCC(=O)N(CCC(c1ccco1)C(C)C)Cc1ccccc1` (stereo unspecified) gave SW480 rereplic -3%[9.22 µM], MCF10A rereplic 15%, KB-V1 cytotox inactive, KCNH2 WT inh -12, KCNH2 3.1 block -2 and KB-3-1 tox inactive.
`CC(C)Cc1ccc(C(C)/C=C2/CCC(CN3CCCCC3)C2=O)cc1` (stereo unspecified) gave SW480 rereplic inconclusive, MCF10A rereplic 15µM*, KB-V1 cytotox inconclusive, KCNH2 WT inh 2, KCNH2 3.1 block -23 and KB-3-1 tox inconclusive.
Screening O=[N+]([O-])c1ccccc1/C=C1\C=Cc2ccccc21 returned KB-V1 cytotox inactive and KB-3-1 tox inactive.
Screening Cc1cccc(NC(=S)NC2CCCCCC2)c1C returned SW480 rereplic 0%, MCF10A rereplic 11%, KB-V1 cytotox 18µM*, KCNH2 WT inh 2, KCNH2 3.1 block 1 and KB-3-1 tox inactive.
COc1ccc(N2C(=O)CC(Sc3nnnn3-c3ccc(F)cc3)C2=O)cc1 (stereo unspecified) was read as SW480 rereplic 10µM*, MCF10A rereplic inconclusive, KB-V1 cytotox inactive, KCNH2 WT inh 4, KCNH2 3.1 block 2 and KB-3-1 tox inactive.
`CN(C)c1ccc(C=C2SC(=S)N(Cc3ccco3)C2=O)cc1` gave KB-V1 cytotox inactive, KCNH2 WT inh -35, KCNH2 3.1 block -28 and KB-3-1 tox inactive.
Screening Cc1ccc(S(=O)(=O)N2CCC(C(=O)OCC(=O)N3CCCC3=O)CC2)cc1C returned SW480 rereplic -5%, MCF10A rereplic -4%, KB-V1 cytotox inactive, KCNH2 WT inh 20, KCNH2 3.1 block -17 and KB-3-1 tox inactive.
Screening FC(F)(F)c1cc(Cl)c2nc(-c3ccccc3)cn2c1 returned SW480 rereplic 1%, MCF10A rereplic 15µM*, KB-V1 cytotox inactive, KCNH2 WT inh -8, KCNH2 3.1 block -9 and KB-3-1 tox inactive.

Screens from PubChem.
